# Reference: PubChem BioAssay AID463 (The Scripps Research Institute Molecular Screening Center, 2006)
# Screen size: about 56,000 compounds; about 710 (1.3%) were called active. Only a selection was taken, and actives are over-represented in it overall. Values without a mark were called inactive.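 Rule for the calls: active = inhibition above the mean inhibition of all tested compounds plus 3 SD (cut at about 28% in these data); inactive = the rest.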
# Assay: Jurkat cell viability reduction – Jurkat E6.1, 60K MLSMR library, cytotoxicity control, primary screen (AID 463)
# Settings: Jurkat E6.1 viability, ATP luminescence, 48 h; at 4 µM; active compounds read high
row,SMILES,inhibition
1,C=CCn1cnc2scc(-c3ccccc3)c2c1=O,-3%
2,COc1ccc(OCC(=O)N2CCOCC2)cc1,-4.3%
3,CCOc1ccc(-c2nnc3ccc(SC)nn23)cc1,0.4%
4,COc1ccc(OC)c(N=Cc2c(O)[nH]c3ccccc23)c1,-1%
5,CCOC(=O)N1CCN(S(=O)(=O)c2ccc(C(=O)Nc3ccc(F)cc3F)cc2)CC1,84.2% (active)
6,CCC(=O)c1ccc(OCC(O)CN2C(=O)NC(C)(C)C2=O)cc1 (stereo not drawn),-6.4%
7,COc1ccc(OC)c2c1sc(=NC(=O)CN1C(=O)CCC1=O)n2C,1.4%
8,COc1ccc(OCc2cccc(C(=O)N3CCCC3)c2)cc1,-5.2%
9,Cc1ccc2[nH]c(=O)c(COC(=O)c3ccccn3)cc2c1,-6.3%
10,O=C(CS(=O)(=O)c1cn(Cc2ccc(Cl)cc2)c2ccccc12)N1CCOCC1,5.9%
11,O=C(c1ccco1)N1CCN(C(=O)C2CC(c3ccc(Cl)c(Cl)c3)=NO2)CC1 (stereo not drawn),-1.7%
12,Nc1nnc(SCCN2C(=O)c3ccccc3S2(=O)=O)s1,-1%
13,COC(=O)c1ccc(OC(=O)c2nn(C)cc2Cl)c(OC)c1,2.9%
14,N#Cc1nc(-c2ccc(OCc3ccccc3)cc2)oc1NCCCN1CCOCC1,-3.2%
15,CC(=O)Oc1cccc(N2C(=O)C3CC=C(Cl)CC3C2=O)c1 (stereo not drawn),-1.4%
16,COc1ccc(C(=O)Nc2ccc(S(=O)(=O)Nc3onc(C)c3C)cc2)cc1OC,-3.3%
17,Cc1nn(CC(=O)Nc2ccc3c(c2)nc(CN2CCCCC2)n3C)c(=O)c2ccccc12,1.4%
18,O=C(Nc1ccc(S(=O)(=O)N2CCCC2)cc1Cl)C1=COCCO1,10.5%
19,Cn1c(NC(=O)c2ccc3c(c2)OCO3)cc(=O)n(C)c1=O,-10.9%
20,Cc1cc(C)nc(NC(=O)Nc2ccccc2C(F)(F)F)n1,45.2% (active)
21,CCNS(=O)(=O)c1ccc(NC(=O)Nc2cccc(OC)c2)cc1,-3.7%
22,Cc1ccc(S(=O)(=O)NCc2csc(C)n2)c(C)c1,-3.9%
23,O=S(=O)(NCC1CCCO1)c1ccc2ccccc2c1 (stereo not drawn),-0.5%
24,CCCCN=C(N)/C(C(=O)OCC)=C(\O)c1ccc(OC)cc1,-0.7%

row,SMILES,inhibition
1,COc1ccc(Br)cc1S(=O)(=O)N1CCN=C1C,2.5%
2,CC(C)Cc1cc(C(=O)NCCc2ccccc2)no1,6%
3,CC(C)Cc1cc(C(=O)Nc2cc(Br)ccc2O)no1,60.7% (active)
4,COc1ccc(C(c2nnnn2C2CCCCC2)N2CCN(c3ccccc3F)CC2)cc1 (stereo not drawn),-5.7%
5,CCCc1[nH]nc2c1C(C1CC=CCC1)C(C#N)=C(N)O2 (stereo not drawn),5.6%
6,O=C(O)c1ccc(F)c(S(=O)(=O)Nc2ccccc2)c1,6.8%
7,CCOCCCNC(=O)Cc1cc(=O)[nH]c(=O)[nH]1,-4.5%
8,Cc1cc(N(C)C)cc(C)[n+]1[O-],-7.1%
9,CC(=O)c1ccc(Oc2cc(C)nc(-n3nc(C)cc3C)n2)cc1,97.7% (active)
10,O=C(CC1N=C2c3ccccc3N=C(SCc3ccccc3Cl)N2C1=O)NCc1ccco1 (stereo not drawn),8%
11,O=C(Nc1nc(-c2ccncc2)cs1)C1COc2ccccc2O1 (stereo not drawn),7.3%
12,O=C1CCCN1CCCNc1ncnc2c1[nH]c1ccccc12,2.2%
13,CC(Nc1nc(N2CCCC2)nc2ccccc12)c1ccccc1 (stereo not drawn),4.2%
14,Cc1nnc(NC(=O)CSc2nccn2-c2cccc(C)c2C)s1,71.5% (active)
15,CCCCC(=O)Nc1ccc(C(=O)NCCCn2ccnc2)cc1,57% (active)
16,COc1cccc(OC)c1C(=O)Nc1nnc(C(C)C)s1,5.1%
17,CN(Cc1ccccc1)C(=O)CCNC(=O)Cn1cnc2ccccc2c1=O,7.8%
18,CCOc1cccc(-c2nnc3sc(COc4ccc(OC)cc4)nn23)c1,-3%
19,O=C(Oc1cccnc1)c1cc2ccccc2oc1=O,4.5%
20,CCCC(NS(=O)(=O)c1ccc(OC)cc1)C(=O)O (stereo not drawn),0.8%
21,COc1cc(C2C(C#N)=C(C)NC3=C2C(=O)CC(C)(C)C3)ccc1O (stereo not drawn),5%
22,O=C(Cn1cnc2c(cnn2-c2ccccc2)c1=O)NCc1ccccc1,35.9% (active)
23,Cc1ccc(N(CC(O)CN2CCCC2)S(=O)(=O)c2ccccc2)cc1 (stereo not drawn),2.6%
24,Cc1ccc(S(=O)(=O)N2CCCC2CO)cc1 (stereo not drawn),-3.1%
